# Measurements from publication PMC7862700, “An all-to-all approach to the identification of sequence-specific readers for epigenetic DNA modifications on cytosine”.
# What was measured:
# Test in all cases: DAPPL (digital affinity profiling via proximity ligation, sequencing); 10 mM Tris-HCl pH 7.5, 50 mM NaCl, 1 mM DTT, 4% glycerol, room temperature, 30 min; GST-TFs on glutathione beads, 16-mer random dsDNA library, 0.1% formaldehyde crosslink after washing; high values mean tight binding
# Conditions in all cases: protein: recombinant; tags: N-terminal GST; dsDNA, one strand shown
# FLI1 = target: T1, FLI1 (Homo sapiens, UniProt Q01543 1-452)
# T1 sequence: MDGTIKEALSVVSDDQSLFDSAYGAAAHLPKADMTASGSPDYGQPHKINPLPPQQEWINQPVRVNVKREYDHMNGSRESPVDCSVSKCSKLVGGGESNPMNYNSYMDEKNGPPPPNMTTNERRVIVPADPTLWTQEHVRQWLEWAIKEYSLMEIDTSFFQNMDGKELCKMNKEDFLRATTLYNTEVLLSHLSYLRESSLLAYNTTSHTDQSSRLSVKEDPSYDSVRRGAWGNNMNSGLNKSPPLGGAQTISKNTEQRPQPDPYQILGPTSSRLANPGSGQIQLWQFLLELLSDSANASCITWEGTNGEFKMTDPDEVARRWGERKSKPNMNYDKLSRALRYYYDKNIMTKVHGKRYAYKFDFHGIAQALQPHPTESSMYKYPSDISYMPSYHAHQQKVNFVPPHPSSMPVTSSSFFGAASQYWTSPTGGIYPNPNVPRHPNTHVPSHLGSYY
# In short: (§1)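 Human transcription factors fused to GST were expressed in yeast, captured on glutathione beads, given DNA barcodes and pooled with a GST-only negative control. Pools were incubated with 200 nmole of a 16-mer random double-stranded DNA library in Tris/NaCl/DTT/glycerol buffer at room temperature for 30 min. They were then washed, crosslinked with 0.1% formaldehyde, proximity-ligated (BsaI/T4 ligase, 1 h, 37 °C), PCR-amplified and sequenced on an Illumina NextSeq500. Binding signal is each 6-mer's read frequency for a factor divided by its frequency for the GST control.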
# ELK1 = target: T2, ELK1 (Homo sapiens, UniProt P19419 1-428)
# T2 sequence: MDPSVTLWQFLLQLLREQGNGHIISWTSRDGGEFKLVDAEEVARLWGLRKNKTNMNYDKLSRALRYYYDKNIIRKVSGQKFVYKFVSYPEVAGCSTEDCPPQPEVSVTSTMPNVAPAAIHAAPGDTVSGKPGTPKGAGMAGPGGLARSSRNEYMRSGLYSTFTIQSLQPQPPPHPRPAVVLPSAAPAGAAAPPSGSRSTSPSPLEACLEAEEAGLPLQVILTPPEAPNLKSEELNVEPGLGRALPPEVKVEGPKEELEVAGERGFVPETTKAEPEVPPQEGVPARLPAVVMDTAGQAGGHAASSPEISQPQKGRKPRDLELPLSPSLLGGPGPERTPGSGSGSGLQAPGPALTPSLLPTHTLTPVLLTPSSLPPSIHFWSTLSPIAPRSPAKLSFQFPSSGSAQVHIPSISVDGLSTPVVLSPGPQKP
# In short: as §1
# GABPA = target: T3, GABPA (Homo sapiens, UniProt Q06546 1-454)
# T3 sequence: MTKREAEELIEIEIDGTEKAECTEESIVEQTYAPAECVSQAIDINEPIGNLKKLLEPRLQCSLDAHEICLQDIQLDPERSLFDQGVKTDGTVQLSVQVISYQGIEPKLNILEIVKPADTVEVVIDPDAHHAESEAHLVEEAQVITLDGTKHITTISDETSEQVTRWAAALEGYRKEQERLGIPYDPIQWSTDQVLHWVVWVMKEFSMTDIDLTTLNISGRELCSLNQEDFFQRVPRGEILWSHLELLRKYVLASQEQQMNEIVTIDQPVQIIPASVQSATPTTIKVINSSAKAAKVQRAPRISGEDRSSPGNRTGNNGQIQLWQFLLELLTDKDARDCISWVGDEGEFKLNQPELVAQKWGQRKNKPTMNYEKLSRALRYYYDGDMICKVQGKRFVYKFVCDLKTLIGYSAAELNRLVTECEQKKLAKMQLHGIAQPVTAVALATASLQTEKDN
# In short: as §1
# ERG = target: T4, ERG (Homo sapiens, UniProt P11308 1-479)
# T4 sequence: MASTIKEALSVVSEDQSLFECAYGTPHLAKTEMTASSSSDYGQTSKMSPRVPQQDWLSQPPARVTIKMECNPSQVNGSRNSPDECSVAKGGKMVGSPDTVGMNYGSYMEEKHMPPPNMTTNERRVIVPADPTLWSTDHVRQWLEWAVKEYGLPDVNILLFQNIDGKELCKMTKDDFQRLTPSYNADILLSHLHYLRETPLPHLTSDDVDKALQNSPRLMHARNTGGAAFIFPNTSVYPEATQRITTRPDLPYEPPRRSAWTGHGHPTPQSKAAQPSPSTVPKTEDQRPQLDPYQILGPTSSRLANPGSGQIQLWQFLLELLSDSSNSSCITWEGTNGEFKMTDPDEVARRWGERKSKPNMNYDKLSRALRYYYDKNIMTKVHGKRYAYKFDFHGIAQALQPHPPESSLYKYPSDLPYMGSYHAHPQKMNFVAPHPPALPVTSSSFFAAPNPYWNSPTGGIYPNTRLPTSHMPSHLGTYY
# In short: as §1
# ELF1 = ELF1 (Homo sapiens, UniProt P32519 1-619)
# Chain of ELF1 (P32519 whole entry): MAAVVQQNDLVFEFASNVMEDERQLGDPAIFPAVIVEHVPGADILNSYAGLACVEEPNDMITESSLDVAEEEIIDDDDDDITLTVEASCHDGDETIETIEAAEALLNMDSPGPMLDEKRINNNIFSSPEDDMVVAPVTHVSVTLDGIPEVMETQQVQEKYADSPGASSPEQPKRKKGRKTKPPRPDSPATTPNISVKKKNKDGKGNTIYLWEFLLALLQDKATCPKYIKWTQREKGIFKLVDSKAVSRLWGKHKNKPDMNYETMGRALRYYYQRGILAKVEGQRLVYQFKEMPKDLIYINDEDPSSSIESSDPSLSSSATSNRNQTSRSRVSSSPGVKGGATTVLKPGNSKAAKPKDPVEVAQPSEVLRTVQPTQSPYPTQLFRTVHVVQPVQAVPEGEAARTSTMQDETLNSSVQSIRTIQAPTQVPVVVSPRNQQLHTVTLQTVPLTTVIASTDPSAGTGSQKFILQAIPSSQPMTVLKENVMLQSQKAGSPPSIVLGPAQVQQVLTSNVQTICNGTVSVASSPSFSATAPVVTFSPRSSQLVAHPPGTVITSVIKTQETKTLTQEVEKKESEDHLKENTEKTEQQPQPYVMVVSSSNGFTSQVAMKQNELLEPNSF
# In short: as §1
# EHF = target: T5, EHF (Homo sapiens, UniProt Q9NZC4 1-300)
# T5 sequence: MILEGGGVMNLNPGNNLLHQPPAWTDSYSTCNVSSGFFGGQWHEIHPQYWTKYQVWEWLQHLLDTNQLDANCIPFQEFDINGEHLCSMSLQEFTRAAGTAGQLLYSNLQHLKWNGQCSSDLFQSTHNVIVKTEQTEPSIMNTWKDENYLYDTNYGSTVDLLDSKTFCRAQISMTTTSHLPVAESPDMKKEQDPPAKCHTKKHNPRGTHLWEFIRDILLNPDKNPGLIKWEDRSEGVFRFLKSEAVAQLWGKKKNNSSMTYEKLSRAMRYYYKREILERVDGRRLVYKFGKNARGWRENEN
# In short: as §1
# SPI1 = SPI1 (Homo sapiens, UniProt P17947 1-270)
# In short: as §1
# SPIB = SPIB (Homo sapiens, UniProt Q01892 1-262)
# Chain of SPIB (Q01892 whole entry): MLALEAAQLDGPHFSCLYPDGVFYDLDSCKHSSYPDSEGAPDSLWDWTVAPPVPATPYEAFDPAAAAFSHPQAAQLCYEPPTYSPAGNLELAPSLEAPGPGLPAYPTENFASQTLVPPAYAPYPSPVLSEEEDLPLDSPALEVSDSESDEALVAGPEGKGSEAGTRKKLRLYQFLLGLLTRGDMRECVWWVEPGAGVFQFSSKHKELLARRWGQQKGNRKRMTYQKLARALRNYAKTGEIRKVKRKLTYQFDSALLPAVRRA
# In short: as §1
# ELK3 = target: T6, ELK3 (Homo sapiens, UniProt P41970 1-407)
# T6 sequence: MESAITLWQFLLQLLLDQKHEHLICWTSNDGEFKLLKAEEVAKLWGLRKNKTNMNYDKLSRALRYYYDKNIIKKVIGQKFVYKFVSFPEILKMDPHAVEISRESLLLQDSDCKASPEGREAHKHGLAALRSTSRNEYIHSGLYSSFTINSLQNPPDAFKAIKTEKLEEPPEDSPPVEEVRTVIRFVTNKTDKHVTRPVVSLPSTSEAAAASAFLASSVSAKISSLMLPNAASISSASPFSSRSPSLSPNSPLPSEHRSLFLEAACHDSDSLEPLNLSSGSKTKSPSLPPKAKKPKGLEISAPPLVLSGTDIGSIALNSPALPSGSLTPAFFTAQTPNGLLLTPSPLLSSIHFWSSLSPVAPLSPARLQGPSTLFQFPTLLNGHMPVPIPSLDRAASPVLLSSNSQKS
# In short: as §1
sequence,measurement,setting,value
TAACTG,binding signal,FLI1,"1.12 fold enrichment (6-mer frequency, TF over GST control)"
same,binding signal,ELK1,"1.19 fold enrichment (6-mer frequency, TF over GST control)"
same,binding signal,GABPA,"1.24 fold enrichment (6-mer frequency, TF over GST control)"
same,binding signal,ERG,"1.25 fold enrichment (6-mer frequency, TF over GST control)"
same,binding signal,ELF1,"1.27 fold enrichment (6-mer frequency, TF over GST control)"
same,binding signal,EHF,"1.15 fold enrichment (6-mer frequency, TF over GST control)"
same,binding signal,SPI1,"1.21 fold enrichment (6-mer frequency, TF over GST control)"
same,binding signal,SPIB,"1.33 fold enrichment (6-mer frequency, TF over GST control)"
same,binding signal,ELK3,"1.26 fold enrichment (6-mer frequency, TF over GST control)"
